# Assay outcomes (PubChem BioAssay)
# In the library only some 12% were active in any assay of this set; here they are far more common.
# G9a block: qHTS Assay for Inhibitors of Histone Lysine Methyltransferase G9a; AID 504332, 2011; 8.8% of 350,000 active; G9a H3K9 monomethylation, AlphaScreen, 2 h; Histone-lysine N-methyltransferase EHMT2 (Homo sapiens), Q96KQ7; Potency, µM (doses to about 102 µM), inactives show at the top dose activity, negative = inhibition, actives largely listed as inhibitors; further: on the % scale 0 is the no-effect control and ±100 the full control effect; nearly all actives have a fitted effect of over 75% in size
#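 AlphaScreen read-out: biotin-H3K9 peptide (500 nM) methylation by 20 nM enzyme with 20 uM SAM, 2 h at room temperature after 15 min compound preincubation; anti-monomethyl H3K9 antibody plus donor/acceptor beads, 10 min dark.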
# L3MBTL1 inh: qHTS Assay for the Inhibitors of L3MBTL1; Lethal(3)malignant brain tumor-like protein 1 (Homo sapiens), Q9Y468; AlphaScreen L3MBTL1–H3K9me1 peptide binding; Potency, µM (titrated, usually from 57.1 µM), inactives show at the top dose activity, negative = inhibition, actives largely listed as inhibitors; 0.66% of 230,000 active; AID 485360, 2010; further: on the % scale 0 is the no-effect control and ±100 the full control effect; nearly all actives have a fitted effect of over 60% in size
#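 Read-out is AlphaScreen signal from streptavidin donor and nickel chelate acceptor beads (10 ug/mL final each) bridging L3MBTL1 (50 nM) and biotinylated K9-monomethylated H3(1-15) peptide (75 nM), after 30 min compound exposure at room temperature.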
# Sfp PPTase inh: qHTS Assay for Inhibitors of Bacillus subtilis Sfp phosphopantetheinyl transferase (PPTase) | 4'-phosphopantetheinyl transferase ffp (Bacillus subtilis), Q9F4F7 | Biochemical Sfp PPTase activity, qHTS | Potency, µM, without a hit: largest response in the series, negative = inhibition, most hits filed as inhibitors | 3.5% of 310,000 active | AID 1490, 2009;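 further: the enzyme is Sfp with the accession as filed and its product quenches rhodamine fluorescence; 0% = enzyme reaction without inhibitor and -100% = no enzyme wells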
#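 With Hepes-Na pH 7.6 buffer containing 10 mM MgCl2, Sfp (15 nM) modified BHQ-2-YbbR (12.5 uM) using rhodamine-CoA (5 uM). Two reads 30 minutes apart at 525/598 nm yielded each well's rate.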
# JMJD2A Tudor: qHTS Assay for Inhibitors of JMJD2A-Tudor Domain; AlphaScreen JMJD2A-Tudor / H3K4me3 peptide binding; 4.4% of 390,000 active; Lysine-specific demethylase 4A (Homo sapiens), O75164; Potency, µM (highest dose often 114 µM), without a hit: at the top dose activity change, negative = inhibition, most hits filed as inhibitors; further: on the % scale 0 is the no-effect control and ±100 the full control effect; nearly all actives have a fitted effect of over 50% in size
# BAZ2B block: qHTS Assay for Inhibitors of BAZ2B. AlphaScreen BAZ2B-H3K14Ac peptide displacement. Bromodomain adjacent to zinc finger domain protein 2B (Homo sapiens), Q9UIF8. 4.4% of 360,000 active. Potency, µM (titrated, usually from 114 µM), without a hit: at the highest dose activity change, negative = inhibition, usual class: inhibitors; further: on the % scale 0 is the no-effect control and ±100 the full control effect; nearly all actives have a fitted effect of over 60% in size
#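 Complex of BAZ2B and biotin-H3K14Ac (50 nM apiece) forms over 30 min at RT, then faces library compounds up to 110 uM for another 30 min; AlphaScreen beads added, 20 min dark incubation, luminescence read.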
# HP1b chromo inh: HTS for Inhibitors of HP1-beta Chromodomain Interactions with Methylated Histone Tails; Chromobox protein homolog 1 (Homo sapiens), P83916; AlphaScreen HP1-beta / biotin-H3K9me3 peptide binding; Potency, µM (top dose mostly 114 µM), without a hit: at the top dose activity change, negative = inhibition, most hits filed as inhibitors; 0.56% of 390,000 active; further: nearly all actives have a fitted effect of over 70% in size
#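 Compound inhibition of the preformed complex between 50 nM HP1-beta and 50 nM biotinylated H3K9me3 peptide was read by AlphaScreen. Buffer was PBS pH 7.4 with 0.01% Tween-20. Incubations ran 30 min at room temperature, with 10 ug/mL donor/acceptor beads.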
# * = called active by the depositor; ? = inconclusive; . = no result given; ! = not active in a repeat; [ ] = remark or other dose. The call rests on the fitted dose curve; in most records, active means well fitted curve in the direction sought with a large enough effect; inconclusive means small, poorly fitted or top-dose-only effect, or another doubt; inactive means no such curve, though single readings can be large; an effect the other way counts as inactive or inconclusive. Potency means the concentration at half of the fitted maximal effect.
SMILES,G9a block,L3MBTL1 inh,Sfp PPTase inh,JMJD2A Tudor,BAZ2B block,HP1b chromo inh
COc1cc(NC(=S)N2CCN(CCO)CC2)c(OC)cc1Cl,0%,6%,-6%,-1%,-7%,42%
CCc1ccccc1OCCCCCNCCO,24%[12.7 µM],1%,4%,-12%,2%,49%
O=C(NCc1cccc(Cl)c1)C1CCCN(c2ncnc3onc(-c4ccc(F)cc4)c23)C1 (configuration not stated),-25%[59 µM],.,.,-9%,12%[57.1 µM],54%
Cc1ccc(OCC(=O)Nc2cc(NC(=O)COc3ccc(C)cc3)cc(C(=O)O)c2)cc1,?,-4%,-3%,-6%,-2%,15%
Cc1ccc(NCc2nnc(SCC(=O)O)n2Cc2ccccc2)cc1Cl,-31%,-5%,19%,-15%,-31%,31%
CCOC(=O)c1sc(NC(=O)c2cc(-c3ccccc3C)nc3ccccc23)c(C#N)c1C,1.6µM*,.,45µM*,-34%[11.4 µM],-7%,6.3µM*
COc1ccc(N2CCN(c3nc(NCCc4ccc(OC)c(OC)c4)nc(OC)n3)CC2)cc1,11µM*,.,3%,25µM*,40µM*,?
N#Cc1ccc(CN2CCN(C(=O)c3cn(Cc4ccccc4)nc3-c3cccnc3)CC2)cc1,?,-5%,.,-15%,1%,27%
O=S(=O)(c1cccc(F)c1)N1CCN(c2nc(-c3cccs3)nc3ccccc23)CC1,.,.,.,-11%,.,32%
CN(CCO)c1nc(N)c2c(N)nc3c(c2c1C#N)CC(=O)N3C1CCCC1,?,-17%,50µM*,.,?,.
Cc1ccc(CNC(=O)CSc2nc3c(sc4ccccc43)c(=O)n2CCCOC(C)C)cc1,6%[59 µM],.,.,-10%,1%,16%
CS(=O)(=O)Nc1nnc(C2CCCC2)s1,50µM*,0%,-10%,-36%,-24%,-5%
Cc1n[nH]c(=O)c2c(NC(=O)COC(=O)/C=C/c3cccc(C(F)(F)F)c3)oc(C)c12,10µM*,-7%,.,-20%,6%,40%
O=C1Nc2ccccc2Oc2cc(Oc3ccccc3)ccc21,?,?,.,50µM*,45µM*,?
CC(C)N(C(=O)[C@H]1C[C@H](CC(=O)NCCc2ccccn2)C(=O)N2CCc3c([nH]c4cc(-c5ccco5)ccc34)[C@]12C)C(C)C,.,-27%,.,56µM*,.,-36%
COC(=O)CCCC1=CC2=CC(=O)C(C)(OC(=O)c3cccs3)C(=O)C2=CN1CCc1ccccn1 (configuration not stated),11%[59 µM],.,0%,-22%,-30%,21%
COc1cccc(-n2cc(C(=O)Nc3cc(OC)c(OC)c(OC)c3)c3ccccc3c2=O)c1,13%[59 µM],.,.,1%,12%,56%
N#Cc1ccc(C(=O)OCc2cccc(S(=O)(=O)N3CCOCC3)c2)cc1,14µM*,2%,.,?,1%,28%
Cc1ccc2c(c1)-c1nc(-c3ccc4c(c3)NC(=O)CO4)cc(-c3ccc(F)cc3)c1CO2,-5%[59 µM],.,.,-4%,-17%,20%
COc1cccc(N2CC(NC(=O)c3cc(Cl)ccc3OC)CC2=O)c1 (configuration not stated),0%[59 µM],.,.,-9%,-4%,-8%
CC1(C)CC(N2CCN(c3ccccc3)CC2)=CC(=[N+]2CCCC2)C1,45µM*,-5%,12%,?,5%,38%
CN(C(=O)CSc1nnc(-c2ccc([N+](=O)[O-])cc2)o1)c1ccccc1,-15%[59 µM],.,.,-23%,-32%,10%
O=C(Nc1ccc(Br)c2ccccc12)c1ccc2ccccc2c1O,28µM*,0%,-3%,?,28µM*,?
CC(C)COc1ccc(C(=O)Nc2nnc(S(=O)(=O)N(C)Cc3ccco3)s2)cc1,-28%[59 µM],.,.,-18%,-3%,11%
OCCN1CCN(C(=S)c2ccc(Cl)c(Cl)c2)CC1,2µM*,-7%,3.2µM*,56µM*,8%,?
SMILES,G9a block,L3MBTL1 inh,Sfp PPTase inh,JMJD2A Tudor,BAZ2B block,HP1b chromo inh
Cc1nn(C)cc1/C=C1\SC(=S)NC1=O,?,.,-13%,-13%,14%,38%
COc1ccc(C)c2sc(NC(=O)c3ccc(S(=O)(=O)N4CCCCC4)cc3)nc12,?,.,.,-4%,1%,11%[57 µM]
CC(C)c1nc2sc3c(c2c(=O)o1)CCCC3,12%[59 µM],-2%,-13%,17%,3%,35%
COc1ccc(OC)c(NC(=O)CCc2c(C)nn(-c3ccc(N4CCCC4)nn3)c2C)c1,3%[59 µM],.,.,?,?,90%
Cc1ccc(/C=N/NC(=O)Cn2nnc(N)n2)o1,45µM*,4%,-8%,-8%,-3%,28%
COc1ccc(-c2csc(NC(=O)c3ccccc3NS(=O)(=O)c3ccc(C)cc3)n2)cc1,?,-8%,5%,?,35µM*,?
CC1(C)CC(=O)C(C=Nc2ccc(C(=O)c3ccccc3)cc2N=CC2=C(O)CC(C)(C)CC2=O)=C(O)C1,40µM*,?,-89%,-34%,?,32%
CCc1nn(CC(=O)NCCc2ccc(OC)c(OC)c2)c(=O)c2cc3occc3n12,-2%[59 µM],.,.,-17%,-23%,20%
CCn1cc(C(=O)OCC(=O)Nc2c(C)cccc2C)c(=O)c2ccc(C)nc21,45µM*,11%,8%,-11%,-8%,29%
O=C(CCn1c2c(c3ccccc31)CCCC2)NNC(=O)c1ccc([N+](=O)[O-])cc1,16µM*,-1%,-10%,-32%,-36%,-5%
COc1ccc(Nc2ncnc3c2c(-c2ccccc2)cn3-c2ccc(C)c(Cl)c2)cc1OC,-2%[59 µM],.,.,?,?,?
O=C1C(c2cccc(Br)c2)N(CCc2ccccc2)C(=O)CN1C1CCCCC1 (configuration not stated),10%[59 µM],.,.,-14%,-10%,25%
COc1ccc(C2CC(=O)Nc3cc(OC)c(OC)cc32)cc1Br (configuration not stated),-25%,-13%,-4%,-22%,?,1%
O=C(/C=C/c1ccco1)NC1CCCC1,?,.,28µM*,-4%,?,10%
Cc1cc(NS(=O)(=O)c2ccc(OCCNS(C)(=O)=O)cc2)no1,-3%[12.7 µM],.,19%,-11%,-1%,25%
CCCCCOP(=O)(OCCCCC)C1(NS(=O)(=O)c2ccccc2)C=CC(=O)c2ccccc21 (configuration not stated),8.9µM*,-5%,11%,-29%,-2%,?
COc1ccc(C2C(C(=O)c3cccs3)=C(O)C(=O)N2c2nnc(C)s2)cc1OC (configuration not stated),?,4%,56µM*,79µM*,50µM*,24%
O=C(CSc1ncc(S(=O)(=O)c2ccc(Cl)cc2)c(=O)[nH]1)Nc1ccc2c(c1)OCCO2,-28%[59 µM],.,.,-23%,-9%,5%
COC(=O)c1ccccc1N=C(SC)N(C)C,16µM*,10%,-17%,-19%,-2%,3%
